Records with an inconclusive call do not appear. Calls follow the shape of the full dose curve.
Assay: qHTS Assay for Lipid Storage Modulators (AID 1519)
Details: Drosophila S3 cells, BODIPY lipid droplet/cell ratio, laser cytometry; at 57.5 µM (top of the series); cells loaded with oleic acid
Method in brief: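 Cells seeded at 5,000 per well were treated with compounds over a concentration series and loaded with oleic acid (400 uM, as added). Lipid droplet fluorescence (488 nm excitation, 500-530 nm channel) was read by laser-scanning cytometry and normalized to 20 uM Triacsin C.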
% is scaled to controls: 0 for no effect and ±100 for the full control effect.

Activity change, negative = inhibition, inactive:
Cc1noc(C)c1-c1nc(N2CCOCC2)c2ccccc2n1 2.85%
Cc1noc(C)c1C(=O)N1CCC2(CCCN(C(=O)Nc3ccccc3)C2)CC1 2.45%
CNc1nc(-c2ccccc2C(F)(F)F)nc2ccccc12 5.47%
COc1ccc(Oc2ncc3nc(-c4ccc(F)cc4)c(=O)n(C)c3n2)cc1 4.46%
O=C(Nc1cccc(F)c1)N1CC2(CCN(C(=O)c3cccc(F)c3)CC2)C1 1.48%
O=C(c1ccncc1)N1CCC2(CCN(Cc3ccccc3)CC2)CC1 3.67%
Cc1cnc(CNc2ncnc3ccc(-c4ccccc4CN(C)C)cc23)cn1 9.03%
CC(=O)N1CCC[C@@]2(CCN(C(=O)Nc3cccc(C#N)c3)C2)C1 2.15%
COCC(=O)N1CCC2(CCN(Cc3ccc(C#N)cc3)CC2)CC1 4.27%
Cn1cccc1C(=O)N1CCC2(CCCN(Cc3ccncc3)C2)CC1 7.27%
CC(=O)N1CCC[C@@]2(CCN(Cc3nccs3)C2)C1 6.81%
CS(=O)(=O)Nc1cccc(-c2nc(NCCN3CCOCC3)c3ccccc3n2)c1 9.69%
Cc1nc2cnc(N3CCNCC3)nc2n(CCC#N)c1=O 4.65%
CNc1ncnc2ccc(-c3cccc(NS(C)(=O)=O)c3)cc12 1.53%
N#Cc1cccc(NC(=O)N2CC[C@@]3(CCCN(C(=O)c4ccco4)C3)C2)c1 6.04%
CC(=O)NCCNc1nc(-c2ccc(N(C)C)cc2)nc2ccccc12 9.02%
FC(F)(F)c1ccccc1-c1nccc(NCc2ccccc2)n1 6.15%
O=C(c1csnn1)N1CCC2(CCN(Cc3ccccc3)CC2)CC1 -4.6%
Cc1cnc(CNc2nc(-c3ccc(N(C)C)cc3)nc3ccccc23)cn1 11.9%
Cn1cc(C(F)(F)F)nc1-c1ccc(OC[C@@H](O)CNCCOc2ccc(O)c(C(N)=O)c2)cc1 1.54%
CN(C)c1ccc(-c2nc(N(C)C)c3ccccc3n2)cc1 -3.41%
O=C(c1ccncc1)N1CCC2(CC1)CCN(c1ccncc1)CC2 1.78%
CC(=O)NCCNc1ncncc1-c1ccccc1C(F)(F)F -1.77%
O=C(c1ccco1)N1CCC[C@@]2(CCN(c3ccccn3)C2)C1 4.34%
O=C(Nc1cccc(F)c1)N1CC2(CCN(C(=O)c3cnccn3)CC2)C1 6.82%
O=C(c1ccncc1)N1CCC2(CCN(Cc3nccs3)CC2)CC1 -1.51%
Cc1noc(C)c1C(=O)N1CCC2(CC1)CN(c1ccccn1)C2 4.72%
Cc1cnc(CNc2cc(-c3ccoc3)ncn2)cn1 3.62%
COCCNc1nc(-c2ccccc2C)nc2ccccc12 7.59%
O=C(c1ccco1)N1CCC[C@@]2(CCN(C(c3ccccc3)c3ccccc3)C2)C1 -15.2%
COc1ccc(C(=O)N2CCC[C@@]3(CCN(C(=O)NC(C)C)C3)C2)cc1 3.48%
O=C(c1cc(C(F)(F)F)cc(C(F)(F)F)c1)N1CCC2(CC1)CN(c1ccncc1)C2 2.27%
Cc1cccc(CNc2ncnc3ccc(-c4c(C)noc4C)cc23)c1 -3.45%
Cn1cccc1C(=O)N1CCC2(CCCN(c3ccncc3)C2)CC1 5.74%
COc1ccc(NC(=O)N2CC3(CCN(C(=O)c4csnn4)CC3)C2)cc1 6.22%
COc1ccc2[nH]cc(CCNc3ccnc(-c4cccc(NS(C)(=O)=O)c4)n3)c2c1 8.87%
O=C(c1ccncc1)N1CCC[C@@]2(CCN(Cc3ccncc3)C2)C1 4.83%
COc1ccc(CNc2cc(-c3ccccc3CN(C)C)ncn2)c(OC)c1 3.53%
O=C(c1ccncc1)N1CCC2(CC1)CCN(c1ccc(-c3ccccc3)cc1)CC2 0.379%
COc1ccc(CNc2nc(-c3ccoc3)nc3ccccc23)c(OC)c1 11%
